High-throughput results from PubChem BioAssay.
aSyn UTR act: Activators via SNCA 5'UTR binding, MLPCN | 300,000 compounds, 7.1% hits | activity score, % (tested at 7.5 µM), hits read low | alpha-synuclein 5'UTR reporter, activators screen | AID 1814, 2009; in the data active = activity score below about -60%
Active calls of the source: *. The list is a sample of the results.

SMILES	aSyn UTR act
O=C(Nc1ccccc1)c1cccc(N2CCCC2=O)c1	-117*
O=c1oc(-c2ccccc2)cc(Cl)c1Cl	-198*
Cc1ccccc1-c1cc(-c2ccccc2O)n[nH]1	-183*
C/C(=N\NC(=O)C(c1ccccc1)c1ccccc1)c1ccccn1	80
CC(=O)Nc1ccc(C(=O)Nc2cc(C)on2)cc1	-85*
CC(=O)c1c(C)nc(-c2ccccc2)nc1N	-72*
O=C(Nc1ccc(Br)cc1)c1ccc2c(c1)OCO2	-174*
CCC(=O)Nc1nc2cc(OC)ccc2s1	-107*
Cc1cc(N2CCOCC2)nc2ccc(NC(=S)NC(C)C)cc12	-93*
Cn1ccsc1=NC(=O)c1ccc(OC(F)(F)F)cc1	-77*
O=c1cc(Cl)[nH]c(=O)n1Cc1ccc(F)cc1	-87*
Cc1ccc(O)c(NC(=O)c2ccco2)c1	-66*
COc1cc(C(=O)N/N=C/c2ccsc2C)cc(OC)c1OC	92
Cn1cc(C(=O)Nc2ccc(Cl)c(Cl)c2)cn1	-85*
CC(C)Nc1ccc(Nc2ccnc3cc4ccccc4cc23)cc1	99
Cc1ccc(NC2=C/C(=N\S(=O)(=O)c3cccs3)c3ccccc3C2=O)c(C)c1	118
Cc1cccc(C)c1NC(=S)N=Nc1c(O)n(C)c2ccc(S(=O)(=O)N3CCOCC3)cc12	71
CCOC(=O)/C=C(\C)N1N=C(c2ccccc2)CC1c1ccccc1 (stereo not drawn)	-187*
CCN(CC)CCNC(=O)c1ccc(NC(=O)c2ccc(S(=O)(=O)N3CCCCCC3)cc2)cc1	-64*
O=C(Nc1cccnc1Cl)c1ccc2c(Cl)c3c(nc2c1)CCC3	-71*
O=[N+]([O-])c1cc(-c2cnc3ccccc3n2)ccc1Oc1ccc(Cl)cc1	-65*
CCOC(=O)c1nn(-c2ccc(C)c(C)c2)c(=O)c2c(N)scc12	46
COc1ccc(-c2nc3cccc(C)n3c2NCC2CCCO2)cc1O (stereo not drawn)	-99*
COc1ccc(-c2cc(-c3c(O)c(OC)c4occc4c3OC)[nH]n2)cc1OC	-71*
Cc1ccccc1NC(=O)c1ccc2ccccc2c1	-150*
SMILES	aSyn UTR act
O=C(NCC1CCCO1)c1ccccc1-c1nc(-c2ccc(Cl)cc2)no1 (stereo not drawn)	-74*
c1ccc(-c2ccc3ccccc3n2)cc1	-191*
COc1ccc(NC(=O)c2ccccc2C)cc1	-132*
Cc1ccc(NC(=O)c2ccc3c(c2)OCO3)cc1Cl	-123*
Oc1ccc(C2C(c3ccccc3)=NN=C(c3ccccc3F)N2O)c(O)c1 (stereo not drawn)	-91*
c1coc(CNc2nc3ccccc3s2)c1	-137*
Cc1ccc2cc(NC(=O)c3ccccc3C)ccc2n1	-195*
Cc1ccc2c(CN3CCC(C)CC3)cc(=O)oc2c1	-150*
O=C(c1ccc2c(c1)OCO2)N1CCN(c2cccc(C(F)(F)F)c2)CC1	-77*
O=C(c1cc(-c2ccc(Cl)cc2Cl)on1)N1CCCCCC1	-71*
Fc1cccc(CSc2ccc(-c3ccco3)nn2)c1	-176*
CC(C)(C)C1CCc2c(C(=O)N/N=C/c3cccs3)csc2C1 (stereo not drawn)	-97*
O=C(NC1CCCCCC1)c1cc2ccccc2oc1=O	-139*
COc1ccc(CCNc2ncccc2C#N)cc1OC	-114*
CN(C)c1ccc(-c2nnn(Cc3ccccc3Br)n2)cc1	-66*
O=C(O)CCCc1ccc2c(c1)CCc1ccccc1-2	109
O=c1c2ccccc2nnn1COc1cccc2ccccc12	-147*
CC(=O)C(/C=N/c1cc(-c2ccc(C)cc2)nn1-c1ccccc1)=C(\C)O	-198*
COc1ccc(C2CC(c3ccc4ccccc4c3)=NN2C(=O)CN2CCC(C(N)=O)CC2)cc1 (stereo not drawn)	-134*
CCOc1ccc(C(=O)CSCCC(=O)O)cc1	68
COc1ccc2[nH]c(-c3cccc(F)c3)cc(=O)c2c1	63
CN1CCN(c2ccc(NC(=O)c3cccs3)cc2)CC1	-88*
CC(C)c1cc(C(=O)Nc2cc(Br)ccc2O)no1	-291*
c1ccc(-c2nnnc3ccccc23)cc1	-165*
O=C1c2cccc3c(N4CCCCC4)ccc(c23)C(=O)N1c1cccc(O)c1	-78*
SMILES	aSyn UTR act
CCCCc1ccc(NC(=O)C2CCCC2)cc1	-69*
CCOC(=O)C(C(=O)OCC)C1N=C(N)N=C2Oc3ccccc3N21 (stereo not drawn)	-163*
COc1ccc(NC(=O)c2ccc(-c3csc(C)n3)cc2)cc1	-195*
c1ccc(-c2cn3c4c(sc3n2)CCCC4)cc1	117
CCN(CC)S(=O)(=O)c1ccc(NC(=O)c2ccccn2)cc1	-120*
Clc1nccnc1N/N=C/c1ccc(Br)cc1	-106*
Nc1c(C(=O)N2CCCCC2)sc2nc3c(cc12)CCCC3	-151*
O=C(CSc1ncccc1-c1nc2ccccc2[nH]1)N1CCc2ccccc21	-117*
CCOc1cc(C(C(=O)NCC2CCCO2)N(C(=O)Cn2nnc3ccccc32)c2ccc(C(C)=O)cc2)ccc1O (stereo not drawn)	-67*
CCN1CCN(Cc2ccc(NC(=O)c3ccc(C)c(NC(=O)c4c[nH]c5cc(C(F)(F)F)ccc5c4=O)c3)cc2C(F)(F)F)CC1	113
Cc1cc2nc(-c3ccc(SCC(=O)N4CCN(C(=O)c5ccco5)CC4)nc3)[nH]c2cc1C	-88*
COc1ccc(/C=C/C2=NN(C)C(=O)CC2)cc1	-120*
O=C(Nc1ccc(F)cc1Cl)c1ccc2c(=O)n3c(nc2c1)CCCCC3	-144*
CCOC(=O)C(=O)N(Nc1ccc(C)cc1)c1ccc(C)cc1	-178*
Sc1oc(-c2ccccc2)cc1C=Nc1ccccc1	-117*
Cc1cccc(NC(=O)C2Cc3ccccc3O/C2=N\O)c1 (stereo not drawn)	-138*
O=C(Nc1ccccc1)c1ccc(C(=O)Nc2ccccc2)nc1	-182*
CCCSc1nnc(NC(=O)c2ccco2)s1	-81*
CC(=O)Nc1ccc(-c2csc(Nc3ncccn3)n2)cc1	-89*
O=C(Nc1nc2ccccc2s1)c1cc(-c2ccccc2)nn1-c1ccccc1	-137*
COc1ccc2nc(Nc3ccccc3)sc2c1	-119*
Cc1ccsc1/C=N\NC(=O)c1cc(C(C)(C)C)[nH]n1	-138*
CC(=O)Nc1nc(COc2ccccc2)cs1	-137*
CCOC(=O)C1CCN(C(=O)c2c(C)oc3c2C(=O)c2ccccc2C3=O)CC1	72
COC(=O)c1cc2c(=O)c3ccccc3oc2nc1C	-172*
SMILES	aSyn UTR act
CCOC(=O)c1c(C)[nH]c(C(=O)CSc2nccc(C)n2)c1C	-129*
CN(C)S(=O)(=O)Oc1ccc(C(=O)Nc2cccc(Cl)c2)cc1	-244*
CCc1ccc(NC(=O)c2sccc2-n2cccc2)cc1	-64*
O=C(CCCOc1ccc(Cl)cc1Cl)Nc1ccccc1C(=O)O	-83*
CCC(=O)Nc1ccc(-c2ccc(N3CCN(C)CC3)nn2)cc1	-73*
CC1CCC(NC(=O)CCNS(=O)(=O)c2ccccc2)CC1 (stereo not drawn)	-62*
CN(C)C(=O)c1cc(C(=O)c2ccc(C(F)(F)F)cc2F)c[nH]1	-68*
CC(C)c1ccc(-n2c(-c3ccccc3)c[n+]3c2CCc2ccccc2-3)cc1	78
CC(=O)Nc1ccc(N/C=C/C(=O)c2ccc(C)cc2)cc1	-74*
